Data from PubChem BioAssay (EPA / NIEHS).
Inconclusive results are not listed. Active and inactive are the calls of the source. How the source made its calls: active means hit-call score of the fitted dose curve at least 0.9, where 1 is the maximum; inconclusive means response in the unintended direction; inactive means score below 0.9.

Tests used:
[1] = molecular target: rat Neonicotinoid receptor (NNR), Chrna7 (gene 25302) (UniProt Q05941); test: NVS_LGIC_rNNR_BungSens: NovaScreen (NVS) Ligand-Gated Ion Channel Assay for rat Neonicotinoid receptor (NNR) (AID 2283315)
Outline: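 Radioligand displacement binding on rat cortical membranes, 2.5 h incubation, filtration and scintillation counting. Loss of specific binding fitted relative to DMSO.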

[2] = molecular target: human Adenosine A2a Receptor (AdoRA2a), ADORA2A (gene 135) (UniProt P29274); test: NVS_GPCR_hAdoRA2a: NovaScreen (NVS) G Protein-Coupled Receptor Assay for human Adenosine A2a Receptor (AdoRA2a) (AID 2283256)
human Adenosine A2a Receptor (AdoRA2a), ADORA2A (gene 135), sequence (P29274 whole entry, looked up): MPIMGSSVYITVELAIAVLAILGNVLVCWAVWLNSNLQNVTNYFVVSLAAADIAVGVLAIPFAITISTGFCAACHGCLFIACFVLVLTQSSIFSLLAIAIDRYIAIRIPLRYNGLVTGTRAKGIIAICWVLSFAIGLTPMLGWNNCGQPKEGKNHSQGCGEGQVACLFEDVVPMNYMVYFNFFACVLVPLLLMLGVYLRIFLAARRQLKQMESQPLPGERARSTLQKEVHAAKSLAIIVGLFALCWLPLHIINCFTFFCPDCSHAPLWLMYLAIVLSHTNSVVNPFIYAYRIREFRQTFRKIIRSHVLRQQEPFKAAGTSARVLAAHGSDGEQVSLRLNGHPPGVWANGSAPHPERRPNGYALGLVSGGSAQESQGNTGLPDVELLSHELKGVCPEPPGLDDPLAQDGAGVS
Outline: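 Cell-free radioligand binding on membranes from HEK293 expressing the receptor; competitive displacement read 1.5 h after dosing by filter-based scintillation counting. Primary screen in duplicate at 25 uM; actives followed in concentration series, with DMSO as baseline.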

[3] = molecular target: rat Thyrotropin Releasing Hormone Receptor (TRH), Trhr (gene 25570) (UniProt Q01717); test: NVS_GPCR_rTRH: NovaScreen (NVS) G Protein-Coupled Receptor Assay for rat Thyrotropin Releasing Hormone Receptor (TRH) (AID 2283329);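 further: hit means lower bound tracer signal versus DMSO baseline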
rat Thyrotropin Releasing Hormone Receptor (TRH), Trhr (gene 25570), sequence (Q01717 whole entry, looked up): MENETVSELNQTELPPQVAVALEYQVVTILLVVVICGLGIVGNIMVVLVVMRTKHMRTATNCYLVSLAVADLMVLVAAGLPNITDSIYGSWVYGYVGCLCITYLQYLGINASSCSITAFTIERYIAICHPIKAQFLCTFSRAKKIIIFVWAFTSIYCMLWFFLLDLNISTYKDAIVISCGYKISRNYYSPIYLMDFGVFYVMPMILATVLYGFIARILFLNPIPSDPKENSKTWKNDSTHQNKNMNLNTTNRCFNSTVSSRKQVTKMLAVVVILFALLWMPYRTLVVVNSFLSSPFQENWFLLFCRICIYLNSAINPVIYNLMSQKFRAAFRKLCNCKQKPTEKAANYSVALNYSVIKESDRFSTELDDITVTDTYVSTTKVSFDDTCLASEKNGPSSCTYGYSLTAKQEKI
Outline: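 Competitive radioligand binding on rat forebrain membrane preparations, with filtration and scintillation readout after 4 h. Primary testing in duplicate at 25 uM; actives confirmed in concentration-response. DMSO defined baseline.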

[4] = molecular target: rat Peripheral-type Benzodiazepine Receptor (PBR), Tspo (gene 24230) (UniProt P16257); test: NVS_MP_rPBR: NovaScreen (NVS) Membrane Protein Assay for rat Peripheral-type Benzodiazepine Receptor (PBR) (AID 2283335)
rat Peripheral-type Benzodiazepine Receptor (PBR), Tspo (gene 24230), sequence (P16257 whole entry, looked up): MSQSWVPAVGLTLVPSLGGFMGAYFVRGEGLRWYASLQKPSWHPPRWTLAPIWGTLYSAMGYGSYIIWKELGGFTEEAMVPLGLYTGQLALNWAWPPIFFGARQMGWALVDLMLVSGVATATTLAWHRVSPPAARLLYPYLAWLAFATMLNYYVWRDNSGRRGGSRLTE
Outline: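 Radioligand displacement, rat kidney membrane prep, 1 h exposure, filter-based scintillation read; DMSO baseline, loss-of-signal scored. Primary screen at 25 uM in duplicate, actives followed up in concentration series.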

[5] = molecular target: Estrogen receptor (Homo sapiens) (UniProt P03372); test: OT_ER_ERaERa_1440: Odyssey Thera (OT) 24-hour HEK293T Protein-Complementation Assay for Estrogen Receptor-alpha/-alpha Homodimer (AID 2283349);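 further: hits raise fluorescence above DMSO for agonists and antagonists alike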
Estrogen receptor (Homo sapiens), sequence (P03372 whole entry, looked up, the tested form may be a part): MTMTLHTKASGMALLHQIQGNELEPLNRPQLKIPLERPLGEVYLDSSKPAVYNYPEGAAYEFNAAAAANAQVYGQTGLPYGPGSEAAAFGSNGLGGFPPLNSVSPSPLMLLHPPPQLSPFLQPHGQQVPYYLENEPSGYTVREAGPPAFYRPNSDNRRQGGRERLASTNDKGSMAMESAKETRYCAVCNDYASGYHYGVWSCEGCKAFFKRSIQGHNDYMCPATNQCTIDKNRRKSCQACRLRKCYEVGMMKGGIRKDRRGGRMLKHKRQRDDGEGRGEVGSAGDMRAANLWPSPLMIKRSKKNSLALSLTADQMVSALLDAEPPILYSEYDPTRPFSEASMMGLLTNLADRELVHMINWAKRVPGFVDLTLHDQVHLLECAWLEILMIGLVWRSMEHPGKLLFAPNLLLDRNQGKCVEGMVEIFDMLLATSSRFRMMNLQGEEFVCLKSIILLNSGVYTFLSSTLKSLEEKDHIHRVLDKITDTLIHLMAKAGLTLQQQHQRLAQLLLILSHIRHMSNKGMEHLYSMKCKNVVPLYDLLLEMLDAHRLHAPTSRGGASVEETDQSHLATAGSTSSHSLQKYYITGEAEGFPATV
Outline: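 HEK293T cells stably expressing the human ER alpha ligand-binding domain (aa 310-547) as a homodimer PCA were dosed for 24 hours. Fluorescence intensity was read by laser scanning cytometry, and gain of signal was fitted relative to DMSO vehicle.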

[6] = tested on: 5-hydroxytryptamine receptor 2C (pig); test: NVS_GPCR_p5HT2C: NovaScreen (NVS) G Protein-Coupled Receptor Assay for pig Serotonin, 5-Hydroxytryptamine Receptor 2C (5HT2C) (AID 2283288)
Outline: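 Pig choroid plexus membranes; radioligand competitive binding, filter-based scintillation counting, read 1 h after dosing. Primary screen in duplicate at 25 uM; actives then run as concentration series; loss of signal versus DMSO baseline.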

[7] = molecular target: rat Gamma-Aminobutyric Acid Type A Receptor, Non-Selective (GABAR-NonSelective), Gabra1 (gene 29705) (UniProt P62813); test: NVS_LGIC_rGABAR_NonSelective: NovaScreen (NVS) Ligand-Gated Ion Channel Assay for rat Gamma-Aminobutyric Acid Type A Receptor, Non-Selective (GABAR-NonSelective) (AID 2283326)
rat Gamma-Aminobutyric Acid Type A Receptor, Non-Selective (GABAR-NonSelective), Gabra1 (gene 29705), sequence (P62813 whole entry, looked up): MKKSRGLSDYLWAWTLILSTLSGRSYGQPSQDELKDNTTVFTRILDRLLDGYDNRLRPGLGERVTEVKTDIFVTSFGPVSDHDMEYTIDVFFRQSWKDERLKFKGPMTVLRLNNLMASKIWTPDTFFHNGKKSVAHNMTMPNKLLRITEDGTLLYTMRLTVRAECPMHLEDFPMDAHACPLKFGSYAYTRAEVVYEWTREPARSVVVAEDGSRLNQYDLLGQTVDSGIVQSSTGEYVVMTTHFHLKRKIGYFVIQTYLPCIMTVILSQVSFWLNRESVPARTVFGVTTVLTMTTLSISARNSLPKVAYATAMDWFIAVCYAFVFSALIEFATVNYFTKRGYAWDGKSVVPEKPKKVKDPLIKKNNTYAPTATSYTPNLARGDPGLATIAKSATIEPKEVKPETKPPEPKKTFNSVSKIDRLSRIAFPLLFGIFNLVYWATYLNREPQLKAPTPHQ
Outline: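 Radioligand displacement on rat whole-brain extract, 1 h, filter scintillation readout; signal loss fitted versus DMSO. Primary screen in duplicate at 25 uM; hits (e.g. ≥30% inhibition) retested in concentration-response up to 50 uM.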

[8] = molecular target: chimpanzee Androgen Receptor (AR), AR (gene 747460) (UniProt O97775); test: NVS_NR_cAR: NovaScreen (NVS) Nuclear Receptor Binding Assay for chimpanzee Androgen Receptor (AR) (AID 2283346);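 further: radioligand displacement from AR measured by scintillation counting in a cell-free assay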
chimpanzee Androgen Receptor (AR), AR (gene 747460), sequence (O97775 whole entry, looked up): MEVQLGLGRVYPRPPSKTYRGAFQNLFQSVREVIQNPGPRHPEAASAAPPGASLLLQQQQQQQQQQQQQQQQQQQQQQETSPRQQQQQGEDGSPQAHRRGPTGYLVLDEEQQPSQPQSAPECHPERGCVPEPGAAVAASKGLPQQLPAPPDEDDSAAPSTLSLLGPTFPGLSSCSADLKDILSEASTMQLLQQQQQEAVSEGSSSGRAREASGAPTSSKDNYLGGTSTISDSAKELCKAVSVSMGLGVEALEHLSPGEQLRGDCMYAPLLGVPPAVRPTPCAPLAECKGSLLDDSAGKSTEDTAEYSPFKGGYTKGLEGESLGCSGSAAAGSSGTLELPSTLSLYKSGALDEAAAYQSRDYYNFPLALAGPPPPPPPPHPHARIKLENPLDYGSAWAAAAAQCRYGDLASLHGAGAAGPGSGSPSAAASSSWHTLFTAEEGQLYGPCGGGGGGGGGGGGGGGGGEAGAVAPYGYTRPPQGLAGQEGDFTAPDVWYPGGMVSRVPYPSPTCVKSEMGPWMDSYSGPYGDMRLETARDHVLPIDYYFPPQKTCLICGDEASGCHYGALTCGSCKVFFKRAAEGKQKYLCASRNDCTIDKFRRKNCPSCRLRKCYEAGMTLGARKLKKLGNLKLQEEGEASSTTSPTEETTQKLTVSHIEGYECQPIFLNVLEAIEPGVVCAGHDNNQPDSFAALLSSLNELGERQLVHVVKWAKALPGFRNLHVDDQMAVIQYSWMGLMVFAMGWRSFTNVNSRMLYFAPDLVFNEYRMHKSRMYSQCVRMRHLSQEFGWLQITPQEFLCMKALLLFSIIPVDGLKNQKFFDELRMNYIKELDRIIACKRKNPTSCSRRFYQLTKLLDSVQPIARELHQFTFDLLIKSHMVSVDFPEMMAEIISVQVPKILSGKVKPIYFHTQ
Outline: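 Radioligand binding to chimpanzee AR expressed in Sf9/Sf21 cells, cell-free, measured 72 h after dosing by lysate-based scintillation counting. Loss of signal vs DMSO; initial duplicate screen at 25 uM, actives retested in concentration series.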

[9] = molecular target: D(1A) dopamine receptor (Homo sapiens) (UniProt P21728); test: NVS_GPCR_hDRD1: NovaScreen (NVS) G Protein-Coupled Receptor Assay for human Dopamine Receptor D1 (DRD1) (AID 2283269)
D(1A) dopamine receptor (Homo sapiens), sequence (P21728 whole entry, looked up): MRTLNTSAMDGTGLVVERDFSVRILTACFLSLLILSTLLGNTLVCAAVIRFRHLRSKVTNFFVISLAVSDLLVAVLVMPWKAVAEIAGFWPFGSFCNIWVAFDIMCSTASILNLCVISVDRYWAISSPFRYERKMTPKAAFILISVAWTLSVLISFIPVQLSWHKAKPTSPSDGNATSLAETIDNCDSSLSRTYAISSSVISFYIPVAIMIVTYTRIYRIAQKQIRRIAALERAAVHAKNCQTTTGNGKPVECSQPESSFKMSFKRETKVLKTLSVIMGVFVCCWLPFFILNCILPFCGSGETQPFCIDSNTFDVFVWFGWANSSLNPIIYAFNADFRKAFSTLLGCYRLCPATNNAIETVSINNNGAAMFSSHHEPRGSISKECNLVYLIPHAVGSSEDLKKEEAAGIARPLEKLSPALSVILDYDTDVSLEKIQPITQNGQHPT
Outline: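 Cell-free competition with radioligand, filter-trapped and scintillation-counted 1 h post-dose, using HEK293-derived human D1 preparation. Duplicate single-point testing at 25 uM first, then concentration series for actives; DMSO served as baseline, loss-of-signal scored.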

[10] = molecular target: human Peripheral-type Benzodiazepine Receptor (PBR), TSPO (gene 706) (UniProt P30536); test: NVS_MP_hPBR: NovaScreen (NVS) Membrane Protein Assay for human Peripheral-type Benzodiazepine Receptor (PBR) (AID 2283331);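 further: hits reduce radioligand binding relative to DMSO baseline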
human Peripheral-type Benzodiazepine Receptor (PBR), TSPO (gene 706), sequence (P30536 whole entry, looked up): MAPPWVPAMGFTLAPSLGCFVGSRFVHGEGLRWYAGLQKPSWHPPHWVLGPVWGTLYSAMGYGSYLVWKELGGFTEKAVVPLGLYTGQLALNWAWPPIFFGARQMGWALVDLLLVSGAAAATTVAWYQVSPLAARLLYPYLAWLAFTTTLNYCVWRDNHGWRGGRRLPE
Outline: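 Radioligand displacement on human colonic cell membranes, 1 h incubation; bound radioactivity by filtration and scintillation counting. Primary screen in duplicate at 25 uM single concentration, actives followed up in concentration series; loss of binding versus DMSO.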

[11] = molecular target: bovine Estrogen Receptor (ER), ESR1 (gene 407238) (UniProt P49884); test: NVS_NR_bER: NovaScreen (NVS) Nuclear Receptor Binding Assay for bovine Estrogen Receptor (ER) (AID 2283345);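 further: actives lower the bound radioligand count which means they displace the ER ligand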
bovine Estrogen Receptor (ER), ESR1 (gene 407238), sequence (P49884 whole entry, looked up): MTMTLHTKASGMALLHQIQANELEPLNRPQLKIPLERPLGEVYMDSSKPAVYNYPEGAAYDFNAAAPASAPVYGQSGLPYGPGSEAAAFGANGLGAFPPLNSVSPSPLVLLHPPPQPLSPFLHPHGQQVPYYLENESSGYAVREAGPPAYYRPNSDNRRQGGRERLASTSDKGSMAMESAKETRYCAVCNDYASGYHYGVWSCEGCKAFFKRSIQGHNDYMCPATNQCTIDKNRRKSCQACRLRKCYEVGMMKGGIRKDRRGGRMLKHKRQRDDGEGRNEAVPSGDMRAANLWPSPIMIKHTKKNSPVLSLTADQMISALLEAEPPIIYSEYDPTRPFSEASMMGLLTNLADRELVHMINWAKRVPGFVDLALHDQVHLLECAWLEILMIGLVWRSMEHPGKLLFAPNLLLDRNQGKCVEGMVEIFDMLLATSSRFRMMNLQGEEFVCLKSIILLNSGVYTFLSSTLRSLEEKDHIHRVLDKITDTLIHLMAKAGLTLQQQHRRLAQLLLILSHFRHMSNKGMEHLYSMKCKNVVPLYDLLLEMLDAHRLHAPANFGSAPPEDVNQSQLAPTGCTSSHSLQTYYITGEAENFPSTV
Outline: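 Displacement of a radioligand from estrogen receptor in bovine uterine membrane preparations; scintillation signal taken at 18 hours, DMSO as baseline. Single-concentration duplicates (25 uM) preceded concentration-response follow-up of actives.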

[12] = molecular target: human Opioid Receptor Mu (Opiate Mu), OPRM1 (gene 4988) (UniProt P35372); test: NVS_GPCR_hOpiate_mu: NovaScreen (NVS) G Protein-Coupled Receptor Assay for human Opioid Receptor Mu (Opiate Mu) (AID 2283290);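 further: hits lower bound tracer signal versus DMSO meaning displacement of the ligand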
Outline: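 Primary screen in duplicate at 25 uM, with actives followed in concentration series. CHO-derived receptor membranes, cell-free; bound radioligand read by scintillation counting after filtration at 2.5 h, decrease scored against DMSO.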

[13] = molecular target: Sodium channel protein type 1 subunit alpha (Rattus norvegicus) (UniProt P04774); test: NVS_IC_rNaCh_site2: NovaScreen (NVS) Ion Channel Assay for rat Sodium Channel, Site 2 (NaCh) (AID 2283322);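 further: hit means loss of radioligand binding signal relative to DMSO so AC50 marks displacement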
Outline: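 Membranes: rat forebrain. Format: competitive radioligand displacement, filter separation, scintillation readout, 1 h exposure. Primary screen in duplicate at 25 uM; actives retested in concentration series.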

[14] = molecular target: human Neurokinin, NK2 Receptor, TACR2 (gene 6865) (UniProt P21452); test: NVS_GPCR_hNK2: NovaScreen (NVS) G Protein-Coupled Receptor Assay for human Neurokinin, NK2 Receptor (AID 2283278);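 further: actives reduce bound radioligand signal relative to DMSO baseline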
human Neurokinin, NK2 Receptor, TACR2 (gene 6865), sequence (P21452 whole entry, looked up): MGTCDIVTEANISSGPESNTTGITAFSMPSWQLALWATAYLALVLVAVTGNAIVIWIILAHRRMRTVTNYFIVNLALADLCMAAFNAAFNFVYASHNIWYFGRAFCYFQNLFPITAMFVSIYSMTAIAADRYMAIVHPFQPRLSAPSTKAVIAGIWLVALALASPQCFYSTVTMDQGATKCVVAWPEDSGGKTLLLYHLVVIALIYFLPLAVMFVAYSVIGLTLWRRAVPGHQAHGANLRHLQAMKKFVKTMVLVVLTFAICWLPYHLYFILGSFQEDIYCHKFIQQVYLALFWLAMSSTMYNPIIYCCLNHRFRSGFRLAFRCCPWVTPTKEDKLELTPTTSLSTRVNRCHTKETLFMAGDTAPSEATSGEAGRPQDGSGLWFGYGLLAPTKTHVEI
Outline: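 Cell-free radioligand binding using receptor protein extracted from CHO cells; readings taken 4 hours after chemical dosing by filter-based scintillation counting. Primary screen ran single concentration (25 uM) in duplicate; actives followed up in concentration series, loss-of-signal versus DMSO baseline.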

[15] = molecular target: human Serotonin, 5-Hydroxytryptamine Receptor 7 (5HT7), HTR7 (gene 3363) (UniProt P34969); test: NVS_GPCR_h5HT7: NovaScreen (NVS) G Protein-Coupled Receptor Assay for human Serotonin, 5-Hydroxytryptamine Receptor 7 (5HT7) (AID 2283255);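 further: hits reduce specific radioligand binding relative to DMSO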
Outline: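 Radioligand displacement on membranes from CHO cells expressing human 5HT7, 1 h incubation, filter-based scintillation counting. Primary screen used a single 25 uM concentration in duplicate; actives were followed up in concentration series.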

[16] = molecular target: human Neuropeptide Receptor Y1 (NPY1), NPY1R (gene 4886) (UniProt P25929); test: NVS_GPCR_hNPY1: NovaScreen (NVS) G Protein-Coupled Receptor Assay for human Neuropeptide Receptor Y1 (NPY1) (AID 2283276)
Outline: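 Cell-free radioligand binding using receptor extracted from SK-N-MC cells, 1 h incubation, filter-based scintillation counting. Primary screen single concentration 25 uM in duplicate; actives followed in concentration series. Loss of bound signal scored versus DMSO.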

[17] = molecular target: bovine Gamma-Aminobutyric Acid Type A Receptor Agonist (GABAR Agonist), GABRA1 (gene 780973) (UniProt P08219); test: NVS_LGIC_bGABAR_Agonist: NovaScreen (NVS) Ligand-Gated Ion Channel Assay for bovine Gamma-Aminobutyric Acid Type A Receptor Agonist (GABAR Agonist) (AID 2283338)
Outline: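 Radioligand binding to bovine cerebellar membranes in agonist format, read by filter-based scintillation counting after 1 h. Primary screen in duplicate at 25 uM, with actives followed in concentration series. Gain of signal versus DMSO.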

[18] = molecular target: human Adenosine A1 Receptor (AdoRA1), ADORA1 (gene 134) (UniProt P30542); test: NVS_GPCR_hAdoRA1: NovaScreen (NVS) G Protein-Coupled Receptor Assay for human Adenosine A1 Receptor (AdoRA1) (AID 2283254)
human Adenosine A1 Receptor (AdoRA1), ADORA1 (gene 134), sequence (P30542 whole entry, looked up): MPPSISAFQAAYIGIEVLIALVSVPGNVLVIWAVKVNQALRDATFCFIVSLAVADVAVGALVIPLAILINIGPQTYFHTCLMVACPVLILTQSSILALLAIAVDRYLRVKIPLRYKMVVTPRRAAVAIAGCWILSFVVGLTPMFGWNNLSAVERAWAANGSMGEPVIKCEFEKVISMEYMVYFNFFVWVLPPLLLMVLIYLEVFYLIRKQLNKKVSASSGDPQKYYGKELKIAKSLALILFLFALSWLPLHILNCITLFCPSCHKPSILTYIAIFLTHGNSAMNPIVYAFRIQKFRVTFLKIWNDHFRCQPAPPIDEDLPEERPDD
Outline: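 Radioligand competition binding on human cortical membranes, 1 h after compound addition; bound radioactivity read by filtration and scintillation counting. Loss of signal versus DMSO baseline scored as displacement; primary screen duplicate at 25 uM, actives retested in concentration series.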

[19] = molecular target: Muscarinic acetylcholine receptor M2 (Homo sapiens) (UniProt P08172); test: NVS_GPCR_hM2: NovaScreen (NVS) G Protein-Coupled Receptor Assay for human Muscarinic, M2 Receptor (AID 2283273)
Outline: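 Radioligand displacement on human M2 receptor membranes from CHO cells, 1 h incubation, filtration with scintillation counting. Primary screen in duplicate at 25 uM; actives retested in concentration series; loss of signal fitted versus DMSO.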

[20] = NVS_IC_rCaBTZCHL: NovaScreen (NVS) Ion Channel Assay for Calcium Channel, Type L, Benzothiazepine Site (CaBTZCHL) (AID 2283337)
Outline: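 Competitive displacement of a site-specific radioligand from rat cortex membranes, measured as signal loss against DMSO baseline by filter radiodetection after 1.5 h. Single-point 25 uM primary screen.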

Question: With `CC1=CP(=O)(c2ccccc2)CC1` (stereo unspecified) as the compound, how does the outcome [1] read?
Answer: The outcome was “inactive”.

Question: With `Cc1c[nH]c(=O)[nH]c1=O` as the compound, how does the outcome [2] read?
Answer: Its outcome is “inactive”.

Question: Which outcome [3] does the source give for `CCCCNS(=O)(=O)c1ccccc1` here?
Answer: Its outcome is “inactive”.

Question: And the AC50 [4]?
Answer: Its AC50 is 25 µM (active).

Question: What about the outcome [5] of the same compound?
Answer: Its outcome is “inactive”.

Question: Which outcome [6] does the source give for `Cc1ccc([N+](=O)[O-])cc1N` here?
Answer: Its outcome is “inactive”.

Question: What about the AC50 [7] of the same compound?
Answer: Its AC50 is 13.8 µM (active).

Question: And the AC50 [8]?
Answer: The AC50 was 20.8 µM (active).

Question: What about the outcome [5] of the same compound?
Answer: The outcome was “inactive”.

Question: For `C=C(C)C(=O)OCCCCCCCCCCCC`, which outcome [9] is on record?
Answer: Its outcome is “inactive”.

Question: Which outcome [9] does the source give for `COC(=O)C=Cc1ccccc1` here?
Answer: Its outcome is “inactive”.

Question: Which AC50 [7] does the source give for `Nc1ccc(C(=O)O)cc1` here?
Answer: The AC50 was 2.62 µM (active).

Question: What about the outcome [5] of the same compound?
Answer: Its outcome is “inactive”.

Question: With `CC(C)CCOCc1ccccc1` as the compound, how does the outcome [9] read?
Answer: The outcome was “inactive”.

Question: With `O=C(OCc1ccccc1)c1ccc(O)cc1` as the compound, how does the outcome [3] read?
Answer: The outcome was “inactive”.

Question: What about the AC50 [10] of the same compound?
Answer: The AC50 was 6.36 µM (active).

Question: And the AC50 [4]?
Answer: The AC50 was 3.77 µM (active).

Question: What about the AC50 [11] of the same compound?
Answer: The AC50 was 1.18 µM (active).

Question: And the AC50 [8]?
Answer: Its AC50 is 25 µM (active).

Question: And the AC50 [5]?
Answer: Its AC50 is 37.3 µM (active).

Question: For `CC1=C(O)C(=O)C(C)O1` (stereo unspecified), which outcome [12] is on record?
Answer: Its outcome is “inactive”.

Question: For `C=Cc1cccc(C)c1`, which outcome [13] is on record?
Answer: The outcome was “inactive”.

Question: For `CCOC(=O)/C=C\C(=O)OCC`, which outcome [14] is on record?
Answer: The outcome was “inactive”.

Question: And the outcome [11]?
Answer: The outcome was “inactive”.

Question: And the AC50 [8]?
Answer: The AC50 was 5 µM (active).

Question: Which outcome [15] does the source give for `C1CNCCN1` here?
Answer: The outcome was “inactive”.

Question: What about the outcome [16] of the same compound?
Answer: The outcome was “inactive”.

Question: What about the AC50 [7] of the same compound?
Answer: Its AC50 is 3.59 µM (active).

Question: And the AC50 [17]?
Answer: Its AC50 is 25 µM (active).

Question: And the outcome [5]?
Answer: The outcome was “inactive”.

Question: With `Cn1ccnc1` as the compound, how does the outcome [2] read?
Answer: Its outcome is “inactive”.

Question: Which results are given for `Nc1nc(N)nc(-c2ccccc2)n1`?
Answer: AC50 [18]: 6.11 µM (active); AC50 [2]: 3.01 µM (active); outcome [13]: inactive; outcome [11]: inactive

Question: With `CC(C=O)c1ccccc1` (stereo unspecified) as the compound, how does the outcome [12] read?
Answer: The outcome was “inactive”.

Question: With `CC(C)[N+](C)(CCOC(=O)C1c2ccccc2Oc2ccccc21)C(C)C` as the compound, how does the AC50 [19] read?
Answer: Its AC50 is 0.00229 µM (active).

Question: What about the AC50 [14] of the same compound?
Answer: The AC50 was 17.7 µM (active).

Question: And the AC50 [1]?
Answer: Its AC50 is 9.05 µM (active).

Question: And the AC50 [13]?
Answer: Its AC50 is 10.1 µM (active).

Question: Which results are given for `CCCCCCCCCCCCCc1ccccc1`?
Answer: outcome [18]: inactive; outcome [9]: inactive

Question: What does the source list for `Oc1ccc(/C=C/c2cc(O)cc(O)c2)cc1`?
Answer: outcome [18]: inactive; AC50 [2]: 17.9 µM (active); AC50 [9]: 25 µM (active); AC50 [14]: 0.835 µM (active); outcome [4]: inactive; AC50 [11]: 25 µM (active)

Question: For `[Cl][Sc]([Cl])[Cl]`, which outcome [9] is on record?
Answer: Its outcome is “inactive”.

Question: And the outcome [14]?
Answer: The outcome was “inactive”.

Question: What does the source list for `C/C=C/C=C/CCCCCCCO`?
Answer: outcome [3]: inactive; AC50 [10]: 12.2 µM (active); outcome [5]: inactive

Question: With `CCCCCCCCC(CO)CCCCCC` (stereo unspecified) as the compound, how does the outcome [19] read?
Answer: Its outcome is “inactive”.

Question: And the outcome [20]?
Answer: Its outcome is “inactive”.

Question: And the outcome [5]?
Answer: Its outcome is “inactive”.
